Laboratory results from paper PMC5540273 (PLoS ONE, 2017).

tested on: T1, YANK2; settings: concentration: 1 μM,replicates: in singlicate; n = 1
T1 construct: gene STK32B
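Note: KINOMEscan kinase panel screen.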

In order of rising “%Inh” value:
1. Cc1n[nH]c2cc(Nc3ccnc(Nc4cccc(CN5CCOCC5)c4)n3)ccc12 [GW682569]  0%
2. Cn1ccc2ncnc(Oc3ccc(NC(=O)Nc4ccnc(C(F)(F)F)c4)c(Cl)c3)c21  0%
3. COC(=O)c1cccc(NC(=O)NC2CCN(c3ccnc(NCc4ccc(F)cc4)n3)CC2)c1 [GSK1379860]  0%
4. C[C@@H]1CCN(C(=O)N2CCCC2)C[C@@H]1N(C)c1ncnc2[nH]ccc12  0%
5. O=C(NOCC1CC1)c1cc(Br)c(F)c(F)c1Nc1ccc(I)cc1Cl  0%
6. C[C@@H](Oc1cc(-n2cnc3cc(-c4cnn(C)c4)ccc32)sc1C(N)=O)c1ccccc1Cl [GSK580432]  0%
7. CN(c1ccc2c(c1)nc(NCc1ccc(F)cc1)n2C)c1ccnc(Nc2ccc(CS(C)(=O)=O)cc2)n1.Cl [GW813244]  0%
8. NC(=O)Nc1sc(-c2ccc(F)cc2)cc1C(N)=O [GW789449]  0%
9. O=C(Nc1n[nH]c2cc(-c3ccco3)ccc12)C1CC1 [SB-737447]  0%
10. CCn1c(-c2nonc2N)nc2cncc(CNC3CCNCC3)c21.Cl [SB-747651]  0%
11. O=C(Nc1ccc(Oc2ccc3nc(NC(=O)C4CC4)cn3n2)c(F)c1)c1cccn(-c2ccccc2)c1=O  0%
12. CCn1c(-c2nonc2N)nc2cncc(Br)c21 [SB-738004]  7%
13. C[C@@H]1CNc2c(sc3ccc4nc(-c5ccc(O)cc5)ccc4c23)C(=O)N1  9%
